# The supplement of paper PMC9950053
# Structures can show the parent of a compound that is named as a salt.
# Tested on: Danio rerio larvae (5 dpf)
# Experiment: habituation (activity change first vs second 5 min of 1-s interval sound, period 17) minus DMSO control (percentage points); higher = larger habituation measure than DMSO larvae
# Details: 10 µM; exposure time: 3 h pre-incubation + 3 h imaging
# Procedure: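 Wild-type 5 dpf zebrafish larvae (n=48 per drug, 96-well plates, 28.5 °C) were exposed to Tocris FDA-approved library compounds at 10 µM (0.1% DMSO) for 3 h before and 3 h during imaging. Images were taken every 6 s during visual (moving coloured lines) and acoustic stimuli, and larvae were tracked with the DeepLabCut-based Z-LaP Tracker. Each behavioural measure is the treated-group mean minus the DMSO vehicle control mean (n=844), in percentage points. This mapping covers compounds with 4-character plate codes.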
row,Structure (SMILES),habituation
1,CC#C[C@]1(O)CC[C@H]2[C@@H]3CCC4=CC(=O)CCC4=C3[C@@H](c3ccc(N(C)C)cc3)C[C@@]21C [Mifepristone],-3.13
2,CCOC(=O)[C@H](CCc1ccccc1)N[C@@H](C)C(=O)N1[C@H](C(=O)O)C[C@@H]2CCC[C@@H]21 [Ramipril],0.42
3,Cc1cccc(C)c1OCC(C)N (stereo not given) [Mexiletine hydrochloride],6.36
4,COc1ccc([C@@H]2Sc3ccccc3N(CCN(C)C)C(=O)[C@@H]2OC(C)=O)cc1 [Diltiazem hydrochloride],-0.219
5,CCOC(=O)c1ncn2c1CN(C)C(=O)c1cc(F)ccc1-2 [Flumazenil],-2.62
6,OCCN(CCO)c1nc(N2CCCCC2)c2nc(N(CCO)CCO)nc(N3CCCCC3)c2n1 [Dipyridamole],5.96
7,Nc1ncn([C@@H]2O[C@H](CO)[C@@H](O)[C@H]2O)c(=O)n1 [5-Azacytidine],0.429
8,Clc1ccc(COC(Cn2ccnc2)c2ccc(Cl)cc2Cl)c(Cl)c1 (stereo not given) [Miconazole nitrate],-11.4
9,CO[C@H]1/C=C/O[C@@]2(C)Oc3c(C)c(O)c4c(O)c(c5c(nc6cc(C)ccn65)c4c3C2=O)NC(=O)/C(C)=C\C=C\[C@H](C)[C@H](O)[C@@H](C)[C@@H](O)[C@@H](C)[C@H](OC(C)=O)[C@@H]1C [Rifaximin],-3.24
10,C[C@@H](O[C@H]1OCCN(Cc2n[nH]c(=O)[nH]2)[C@H]1c1ccc(F)cc1)c1cc(C(F)(F)F)cc(C(F)(F)F)c1 [Aprepitant],1.46
11,CN1CCN2c3ncccc3Cc3ccccc3C2C1 (stereo not given) [Mirtazapine],-1.26
12,CN(C)CCc1c[nH]c2ccc(Cn3cncn3)cc12 [Rizatriptan benzoate],-1.58
13,O=C(O[C@@H]1C[C@@H]2C[C@H]3C[C@H](C1)N2CC3=O)c1c[nH]c2ccccc12 [Dolasetron mesylate],1.05
14,COc1cc2ncnc(Nc3ccc(F)c(Cl)c3)c2cc1OCCCN1CCOCC1 [Iressa],1.15
15,CCN(CC)CCNC(=O)c1c(C)[nH]c(/C=C2\C(=O)Nc3ccc(F)cc32)c1C [Sunitinib malate],5.06
16,COc1ccccc1OCCNCC(O)COc1cccc2[nH]c3ccccc3c12 (stereo not given) [Carvedilol],-0.0437
17,C[C@H]1C[C@@H]2[C@H]([C@@H](O)C[C@@]3(C)[C@H]2CC[C@]3(O)C(=O)CO)[C@@]2(C)C=CC(=O)C=C12 [Methylprednisolone],0.909
18,COc1ccc(-c2ccc3cc(C(=O)O)ccc3c2)cc1C12CC3CC(CC(C3)C1)C2 [Adapalene],1.1
19,CC(C)(C)NC(=O)[C@@H]1C[C@@H]2CCCC[C@@H]2CN1C[C@@H](O)[C@H](Cc1ccccc1)NC(=O)[C@H](CC(N)=O)NC(=O)c1ccc2ccccc2n1 [Saquinavir mesylate],-0.527
20,C#C[C@]1(O)CC[C@H]2[C@@H]3CCC4=CC(=O)CC[C@@H]4[C@H]3CC[C@@]21CC [Levonorgestrel],-7.5

row,Structure (SMILES),habituation
1,CN1CC(=O)N2[C@H](c3ccc4c(c3)OCO4)c3[nH]c4ccccc4c3C[C@@H]2C1=O [Tadalafil],-0.158
2,Nc1nc(F)nc2c1ncn2[C@@H]1O[C@H](CO)[C@@H](O)[C@@H]1O [Fludarabine],-0.666
3,CC(C)C(=O)OCC(=O)[C@@]12O[C@H](C3CCCCC3)O[C@@H]1C[C@H]1[C@@H]3CCC4=CC(=O)C=C[C@]4(C)[C@H]3[C@@H](O)C[C@@]12C [Ciclesonide],0.71
4,C/C(O)=C(\C#N)C(=O)Nc1ccc(C(F)(F)F)cc1 [Teriflunomide],-2.85
5,CC(=O)O[C@]1(C(C)=O)CC[C@H]2[C@@H]3C=C(C)C4=CC(=O)CC[C@]4(C)[C@H]3CC[C@@]21C [Megestrol Acetate],-3.62
6,CCCCNc1cc(C(=O)O)cc(S(N)(=O)=O)c1Oc1ccccc1 [Bumetanide],-0.555
7,CCOC(=O)[C@H](CCc1ccccc1)N[C@H]1CCc2ccccc2N(CC(=O)O)C1=O [Benazepril hydrochloride],1.78
8,COc1cc2nc(N3CCN(C(=O)c4ccco4)CC3)nc(N)c2cc1OC [Prazosin hydrochloride],0.443
9,CC(C)(C#N)c1cc(Cn2cncn2)cc(C(C)(C)C#N)c1 [Anastrozole],6.46
10,Cc1cc(C2CCCCC2)n(O)c(=O)c1 [Ciclopirox],-2.51
11,O=C(O)CCCc1ccccc1 [Sodium 4-Phenylbutyrate],-2.16
12,Cc1ccc(-c2cc(C(F)(F)F)nn2-c2ccc(S(N)(=O)=O)cc2)cc1 [Celecoxib],-9.16
13,CC(C)Nc1cccnc1N1CCN(C(=O)c2cc3cc(NS(C)(=O)=O)ccc3[nH]2)CC1 [Delavirdine mesylate],-5.18
14,COc1ccc(Cl)cc1C(=O)NCCc1ccc(S(=O)(=O)NC(=O)NC2CCCCC2)cc1 [Glibenclamide],0.59
15,CC(C)c1nc(N(C)S(C)(=O)=O)nc(-c2ccc(F)cc2)c1/C=C/[C@@H](O)C[C@@H](O)CC(=O)O [Rosuvastatin calcium],1.27
16,CC(C)c1ccc2oc3nc(N)c(C(=O)O)cc3c(=O)c2c1 [Amlexanox],-2.56
17,Cn1cnc([N+](=O)[O-])c1Sc1ncnc2[nH]cnc12 [Azathioprine],-3.52
18,Cc1ccsc1C(=CCCN1CCC[C@@H](C(=O)O)C1)c1sccc1C [Tiagabine hydrochloride],6.37
19,Cn1nnc2c(C(N)=O)ncn2c1=O [Temozolomide],4.81
20,CC[C@H](C)C(=O)O[C@H]1C[C@@H](C)C=C2C=C[C@H](C)[C@H](CC[C@@H]3C[C@@H](O)CC(=O)O3)[C@H]21 [Lovastatin],-2.11
